Source: PubChem BioAssay
Calls of active or inactive are those of the source.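 The calls were made as follows, unless noted: active = NADPH fluorescence slope more negative than the mean of all samples by about 3 SD, 99.7% confidence; inactive = the rest.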

What was measured:
[1] = inhibitors of TNFa-induced NFkB p65 translocation, primary screen, imaging, HUVEC, MLSMR starter and 10KST1 sets (AID 438;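 active = inhibition above 20% together with a positive visual image hit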;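 also: compound added about 3h40 before a 20 min TNFalpha stimulation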;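 as to inhibition: signal is the nuclear over cytoplasmic p65 intensity ratio per well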); conditions: HUVEC TNFa-induced p65 nuclear translocation; cell count: measured here: nuclei count (cytotoxicity indicator), at 2.08 µM; inhibition: at 2 µM, stronger effect = higher value, 0% TNFa-plus-vehicle, 100% no-TNFa wells
[2] = inhibitors of mutant huntingtin aggregation, primary screen, imaging, exon1htt(103Q)mCFP cells, high-content imaging (AID 483;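 active = visual image review flags a hit and inhibition of aggregation exceeds 20%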;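 also: compound exposure lasted 3 days before fixation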;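 as to nuclei count: percent of the per-plate median nuclei count of sample wells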); conditions: exon1htt(103Q)mCFP cell line, aggregate imaging, at 2 µM; inhibition of aggregation: stronger effect = higher value; nuclei count: measured here: cell count, toxicity
[3] = inhibitors of E-selectin induction by TNFa, primary screen, imaging, HUVEC, immunofluorescence, MLSMR starter and 10KST1 sets (AID 487;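 active = visually confirmed hit in the image check and inhibition above 20%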;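 as to inhibition: signal is fraction of cell area covered by stained E-selectin grains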;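 as to nuclei count: 100% = median nuclei count of all wells on the same plate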); conditions: HUVEC TNFalpha-induced E-selectin immunofluorescence imaging, at 2 µM; inhibition: stronger effect = higher value; nuclei count: measured here: cell number, toxicity
[4] = molecular target: Voltage-gated potassium channel subunit beta-2 (Rattus norvegicus) (UniProt P62483); test: KvBeta enzyme negative modulators, primary screen, biochemical, NADPH fluorescence (AID 622;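 active = fluorescence slope higher than the sample average by over 3 SD, cut at about -0.22 in these data, passing the limit was not always enough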;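 also: slope of raw intensity against log time taken from 70 to 1610 s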); conditions: recombinant KvBeta, 4-cyanobenzaldehyde reduction, at 10 µM, stronger effect = higher value
[5] = molecular target: Voltage-gated potassium channel subunit beta-2 (Rattus norvegicus) (UniProt P62483); test: KvBeta positive modulators, primary screen, biochemical, NADPH fluorescence (AID 623); conditions: Recombinant KvBeta, NADPH fluorescence decrease slope, 10 min; at 10 µM; stronger effect = lower value;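 also: fluorescence intensity change per second fitted from 20 to 320 s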
[6] = molecular target: Alpha-2C adrenergic receptor (Homo sapiens) (UniProt P18825); test: modulators of alpha2C/GIRK thallium flux, primary screen, cell-based, HEK293 alpha2C/GIRK1/2 (AID 624;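 active = fluorescence slope after compound addition differing from the mean of all screened samples at 99.7% confidence, in either direction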;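 also: slope of fluorescence ratio to pre-addition baseline per second over 15 to 24 s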); conditions: thallium flux BTC fluorescence, at 10 µM, actives lie on both sides
[7] = inhibitors of Sendai virus-induced IRF3 signaling, primary screen, TLR/RLR signaling modifier project, cell-based, Sendai virus stimulus, luciferase, 10K MLSCN set (AID 602276;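 active = inhibition at or above 50% at 10 µM; inactive = inhibition below 50%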;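 also: firefly luciferase from ISG56 promoter only with Renilla not read in this screen; 0% = Sendai virus plus DMSO and 100% = medium plus DMSO without virus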); conditions: HEK293 RL24 IRF3 luciferase reporter, at 10 µM, stronger effect = higher value
[8] = inhibitors of poly I:C-induced TLR3 signaling, primary screen, cell-based, poly I:C stimulus, luciferase, 10K MLSCN set (AID 602277;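 active = inhibition of the reporter signal at or above 50%; inactive = inhibition below 50%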); conditions: HEK293-TLR3 RL24 IRF3 luciferase reporter, at 10 µM, stronger effect = higher value

Alpha-2C adrenergic receptor (Homo sapiens), sequence (P18825 whole entry, looked up): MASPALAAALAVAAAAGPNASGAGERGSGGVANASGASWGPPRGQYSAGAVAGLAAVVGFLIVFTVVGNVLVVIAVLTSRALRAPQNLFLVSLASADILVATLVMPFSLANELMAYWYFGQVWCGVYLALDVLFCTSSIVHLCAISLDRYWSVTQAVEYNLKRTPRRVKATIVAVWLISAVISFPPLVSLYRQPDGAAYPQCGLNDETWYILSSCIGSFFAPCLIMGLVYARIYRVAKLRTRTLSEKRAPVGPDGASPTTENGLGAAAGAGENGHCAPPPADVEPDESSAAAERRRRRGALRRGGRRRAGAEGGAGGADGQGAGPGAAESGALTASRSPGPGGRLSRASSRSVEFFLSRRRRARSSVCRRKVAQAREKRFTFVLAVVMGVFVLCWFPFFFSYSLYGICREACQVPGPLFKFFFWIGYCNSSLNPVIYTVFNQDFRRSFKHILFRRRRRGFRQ
Voltage-gated potassium channel subunit beta-2 (Rattus norvegicus), sequence (P62483 whole entry, looked up): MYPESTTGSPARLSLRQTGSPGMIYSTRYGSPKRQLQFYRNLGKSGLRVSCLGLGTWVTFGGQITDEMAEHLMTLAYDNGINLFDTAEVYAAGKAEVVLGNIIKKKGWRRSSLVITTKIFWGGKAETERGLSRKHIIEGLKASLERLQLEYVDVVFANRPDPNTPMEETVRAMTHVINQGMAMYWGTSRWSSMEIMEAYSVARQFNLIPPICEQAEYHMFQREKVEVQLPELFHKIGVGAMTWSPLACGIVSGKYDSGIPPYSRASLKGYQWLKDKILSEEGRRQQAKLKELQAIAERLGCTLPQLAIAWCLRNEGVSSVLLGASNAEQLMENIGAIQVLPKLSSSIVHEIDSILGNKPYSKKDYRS

Row | SMILES | cell count [1] | inhibition [1] | inhibition of aggregation [2] | nuclei count [2] [%] | inhibition [3] | nuclei count [3] [%] | fluorescence slope [4] | NADPH fluorescence slope [5] | slope [6] | inhibition [7] | inhibition [8]
1 | Cc1ccc(-n2ncc3c(N4CCCC(C)C4)ncnc32)c(C)c1 (stereo not drawn) | 558 | 8% (inactive) | 10.5% (inactive) | 85.8 | 3.1% (inactive) | 93.2 | -0.527 (inactive) | -3.3e-05 (inactive) | 0.00664 (inactive) | -57.7% (inactive) | -125% (inactive)
2 | O=C(CSCc1ccc(F)cc1)NC1CCCC1 | 750 | -2.8% (inactive) | 12.7% (inactive) | 101 | 33% (inactive) | 93.5 | -0.493 (inactive) | -5.3e-05 (inactive) | 0.00649 (inactive) | -26.1% (inactive) | -75.4% (inactive)
3 | CC(=O)OCC1OC(c2ccccc2)C(OC(C)=O)C(OC(C)=O)C1OC(C)=O (stereo not drawn) | 274 | -5% (inactive) | 15.4% (inactive) | 59.7 | -26.4% (inactive) | 106 | -0.351 (inactive) | -2.1e-05 (inactive) | 0.00646 (inactive) | 6.22% (inactive) | 34.3% (inactive)
4 | CSCCC(NC(=O)c1ccco1)C(=O)O (stereo not drawn) | 411 | 4.4% (inactive) | -0.5% (inactive) | 105 | -358% (inactive) | 143 | -0.534 (inactive) | -4e-05 (inactive) | 0.00451 (inactive) | -9.48% (inactive) | -11.3% (inactive)
5 | CCCCOCP(=O)(CCCC)COCCCC | 369 | 0% (inactive) | 8.7% (inactive) | 88.5 | -35.3% (inactive) | 100 | -0.459 (inactive) | -8.4e-05 (inactive) | 0.00748 (inactive) | 11.3% (inactive) | 22% (inactive)
6 | COc1ccc(NC(=O)CSc2c(C)nn(-c3nnc(C)c(=O)[nH]3)c2C)cc1 | 387 | -4.5% (inactive) | -12.6% (inactive) | 107 | -170% (inactive) | 134 | -0.537 (inactive) | 2e-05 (inactive) | 0.00687 (inactive) | 1.41% (inactive) | 3.06% (inactive)
7 | O=C(Nc1ccccn1)N1CCOCC1 | 319 | 9.3% (inactive) | 10.6% (inactive) | 95.2 | -70.8% (inactive) | 114 | -0.303 (inactive) | -5e-05 (inactive) | 0.00596 (inactive) | 1.79% (inactive) | 0.112% (inactive)
8 | COCCCNC(=O)c1ccccc1NS(=O)(=O)c1ccc(C)cc1 | 369 | -0.9% (inactive) | -9% (inactive) | 122 | -66.6% (inactive) | 72.3 | -0.423 (inactive) | -1.5e-05 (inactive) | 0.00558 (inactive) | 11.8% (inactive) | 16.1% (inactive)
9 | CN(C)S(=O)(=O)c1ccc(Oc2ccc(S(=O)(=O)N(C)C)cc2)cc1 | 273 | -4.4% (inactive) | -0.5% (inactive) | 89.3 | 8.2% (inactive) | 80.6 | -0.42 (inactive) | 3.1e-05 (inactive) | 0.00921 (inactive) | -5.78% (inactive) | -20.3% (inactive)
10 | C=CCn1c(SCC(=O)c2ccc(OC)cc2)nnc1C(C)NC(=O)c1cccs1 (stereo not drawn) | 661 | -0.6% (inactive) | 1.5% (inactive) | 127 | -44.6% (inactive) | 132 | -0.349 (inactive) | -4e-06 (inactive) | 0.00302 (inactive) | 10.6% (inactive) | 12.5% (inactive)
11 | COC(=O)C1(C#N)C(c2ccccc2)C1(C(=O)OC)C(=O)OC (stereo not drawn) | 450 | 2.6% (inactive) | -8.3% (inactive) | 103 | -21.2% (inactive) | 118 | -0.522 (inactive) | -2.1e-05 (inactive) | 0.00516 (inactive) | 13.2% (inactive) | 26.1% (inactive)
12 | Cc1noc(C)c1CSc1nnc2scc(-c3ccc(Cl)cc3)n12 | 339 | -0.4% (inactive) | -18.6% (inactive) | 120 | -88.2% (inactive) | 122 | -0.52 (inactive) | -2.1e-05 (inactive) | 0.00506 (inactive) | -1.42% (inactive) | 6.73% (inactive)
13 | CCC1CCCCN1CCNS(=O)(=O)c1ccc2c(c1)oc(=O)n2C (stereo not drawn) | 809 | 1.8% (inactive) | 19.9% (inactive) | 97.2 | -92.7% (inactive) | 116 | -0.581 (inactive) | -4.9e-05 (inactive) | 0.00605 (inactive) | 14.3% (inactive) | 39.8% (inactive)
14 | CCN1C(=O)CC(N2CCC(Nc3ccc(F)cc3)CC2)C1=O (stereo not drawn) | 559 | -9.7% (inactive) | 6.4% (inactive) | 57.1 | -72% (inactive) | 94.1 | -0.541 (inactive) | 6.8e-06 (inactive) | 0.00599 (inactive) | -4.21% (inactive) | -6.01% (inactive)
15 | COCCCNC(=O)c1c(N)n(-c2cccc(S(N)(=O)=O)c2)c2nc3ccccc3nc12 | 245 | 7% (inactive) | -15.6% (inactive) | 98.9 | 1.4% (inactive) | 73.3 | -0.0132 (inactive) | 1.8e-09 (inactive) | 0.00575 (inactive) | 10.6% (inactive) | -0.988% (inactive)
16 | CCOC(=O)c1[nH]c2ccccc2c1NC(=O)C(C)(C)C | 692 | -10.7% (inactive) | -8.7% (inactive) | 117 | -30.2% (inactive) | 105 | -0.586 (inactive) | -4.7e-05 (inactive) | 0.00597 (inactive) | 13.4% (inactive) | 45.1% (inactive)
17 | Cc1ccccc1OCC(O)CN (stereo not drawn) | 298 | 15.6% (inactive) | 32.2% (active) | 104 | 14.2% (inactive) | 95.6 | -0.542 (inactive) | 1.7e-05 (inactive) | 0.00273 (inactive) | -20.3% (inactive) | -17.4% (inactive)
18 | Cn1c(=O)c2c(nc(CN3CCCCC3)n2CCCc2ccccc2)n(C)c1=O | 431 | 10.1% (inactive) | -30.7% (inactive) | 102 | 38.4% (inactive) | 102 | -0.46 (inactive) | -9.8e-06 (inactive) | 0.00664 (inactive) | 15.4% (inactive) | 44.7% (inactive)
19 | CCc1nc2sc3ccccc3c(=O)c2c(=O)n1Cc1ccco1 | 577 | 14.3% (inactive) | -3.1% (inactive) | 87.2 | 4.8% (inactive) | 112 | -0.568 (inactive) | -3.8e-05 (inactive) | 0.00576 (inactive) | -14.6% (inactive) | -14.8% (inactive)
20 | CC1CCN(Cc2ccc(-c3nn[nH]n3)cc2)CC1 | 582 | -2.9% (inactive) | 17.9% (inactive) | 96.8 | -29.4% (inactive) | 90.6 | -0.659 (inactive) | 2.2e-05 (inactive) | 0.00582 (inactive) | 15.7% (inactive) | 27.1% (inactive)
21 | Nn1c(Cc2ccccc2F)nnc1SCC(=O)N1CC(=O)Nc2ccccc21 | 324 | 20.7% (inactive) | 11.9% (inactive) | 107 | -11.5% (inactive) | 105 | -0.39 (inactive) | 6.9e-08 (inactive) | 0.00403 (inactive) | 11.5% (inactive) | 36.8% (inactive)
22 | Cc1nc2ccc(S(=O)(=O)NCC(=O)N3CCc4ccccc4C3)cc2s1 | 439 | 2.7% (inactive) | 1.5% (inactive) | 91.2 | -4.9% (inactive) | 119 | -0.563 (inactive) | 3.2e-05 (inactive) | 0.00627 (inactive) | -4.3% (inactive) | -28.9% (inactive)
23 | Clc1ccc(C2Nc3ccccc3-n3cccc32)cc1 (stereo not drawn) | 637 | -1.6% (inactive) | 8.6% (inactive) | 109 | -44.3% (inactive) | 104 | -0.301 (inactive) | 2.7e-06 (inactive) | 0.00628 (inactive) | 5.43% (inactive) | 18.8% (inactive)
24 | CC1(C)Oc2ccc3ccc(=O)oc3c2C(N2CCCCC2)C1O (stereo not drawn) | 329 | -4.5% (inactive) | 15% (inactive) | 94.7 | -30.2% (inactive) | 104 | -0.34 (inactive) | 1.2e-05 (inactive) | 0.00144 (inactive) | 18.2% (inactive) | 33.6% (inactive)
25 | Nc1nc(N2C(=O)C3CC=CCC3C2=O)nn1-c1ccccc1 (stereo not drawn) | 444 | 20.1% (inactive) | -11.6% (inactive) | 109 | -23.5% (inactive) | 132 | -0.474 (inactive) | 2.4e-05 (inactive) | 0.00364 (inactive) | -8.69% (inactive) | 23.3% (inactive)
26 | O=c1c2ccccc2c(/C=N/n2cnnc2)c(O)n1-c1ccccc1 | 408 | -1.9% (inactive) | -43% (inactive) | 58.6 | -12.2% (inactive) | 101 | -0.102 (active) | -7.7e-05 (inactive) | 0.00664 (inactive) | -3.33% (inactive) | 6.58% (inactive)
27 | CCOC(=O)N1CCC(NC(=O)CS(=O)(=O)Cc2nc(-c3ccccc3C)oc2C)CC1 | 699 | -7.5% (inactive) | 2.1% (inactive) | 96.6 | -66.8% (inactive) | 119 | -0.513 (inactive) | -2.7e-05 (inactive) | 0.00671 (inactive) | 9.06% (inactive) | -5.43% (inactive)
28 | N#CCOc1nc(N2CCOCC2)nc(N2CCOCC2)n1 | 552 | -30.6% (inactive) | 3% (inactive) | 76.6 | -10.4% (inactive) | 100 | -0.287 (inactive) | -4.5e-05 (inactive) | 0.00534 (inactive) | 10.5% (inactive) | 18.6% (inactive)
